Measured values taken from ChEMBL document CHEMBL3433997, “St. Jude Leishmania screening dataset” (2016).

biological target: Solute carrier family 2, facilitated glucose transporter member 1 (Homo sapiens) (UniProt P11166); assay: ST_JUDE_LEISH: Cytotoxicity at 2uM final concentration against transgenic Leishmania Mexicana promastigotes LmGLUT1 that are glucose transport deficient and complemented with the human glucose transporter GLUT1. Activity is measured by DNA content using SYBR green in vitro; assay type: functional
Sequence (P11166 whole entry): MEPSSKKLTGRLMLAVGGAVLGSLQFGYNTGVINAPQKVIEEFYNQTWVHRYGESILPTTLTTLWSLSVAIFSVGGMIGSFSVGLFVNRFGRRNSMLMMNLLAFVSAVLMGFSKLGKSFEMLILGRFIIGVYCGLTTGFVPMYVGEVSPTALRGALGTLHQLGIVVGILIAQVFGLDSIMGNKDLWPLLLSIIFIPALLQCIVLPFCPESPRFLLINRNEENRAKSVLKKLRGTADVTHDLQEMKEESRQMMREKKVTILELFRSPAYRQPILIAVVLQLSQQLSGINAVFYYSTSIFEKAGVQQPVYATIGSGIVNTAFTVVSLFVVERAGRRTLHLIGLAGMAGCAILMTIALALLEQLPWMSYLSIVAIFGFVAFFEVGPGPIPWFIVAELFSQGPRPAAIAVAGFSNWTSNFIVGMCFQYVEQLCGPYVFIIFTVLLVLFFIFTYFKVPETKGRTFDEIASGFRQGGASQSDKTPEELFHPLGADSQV

Structure (SMILES)	inhibition
O=C(/C=C/c1ccc(Cl)cc1)NCCCCCN1CCCN(C(=O)Nc2ccc(Cl)c(C(F)(F)F)c2)CC1	1.83%
CN1CCN(c2cc3c(cc2Cl)CCN3C(=O)Nc2ccc(NC(=O)c3ccc(C(F)(F)F)cc3)cc2)CC1	3.11%
CCCCNC(=O)[C@@H]1CCCN1C(=O)c1ccc(O)c(-c2ccc(Cl)c(Cl)c2)c1	1.42%
COc1cccc(C(=O)Nc2nonc2-c2ccc(OC)c(OC)c2)c1	2.16%
N#Cc1ccc2c(c1)CCN(CCC1CCC(NC(=O)Nc3ccncc3)CC1)C2 (configuration not stated)	5.14%
O=C(Nc1ccc(Br)cc1)c1cc(Br)ccc1NS(=O)(=O)c1ccc(C(F)(F)F)cc1	0.82%
O=C(Nc1ccc(-c2csc3nccn23)cc1)c1ccc(Cl)cc1	5.5%
COCCNCc1cccc(-c2ccc3c(Nc4ccc(Oc5ccccc5)cc4)ccnc3c2)c1	-0.07%

biological target: Hexose transporter 1 (Plasmodium falciparum) (UniProt O97467); assay: ST_JUDE_LEISH: Cytotoxicity at 2uM final concentration against transgenic Leishmania Mexicana promastigotes LmPfHT that are glucose transport deficient and complemented with the Plasmodium falciparum hexose transporter. Activity is measured by DNA content using SYBR green in vitro; assay type: functional

Structure (SMILES)	inhibition
O=C(CNC1=NCCN1)Nc1ccc(NC(=O)Nc2ccc(NC(=O)CNC3=NCCN3)cc2)cc1	4.85%
COc1cc(Nc2ccc3cc(S(=O)(=O)N4CCCCC4C)ccc3n2)cc(OC)c1OC (configuration not stated)	34.2%
Cc1cccc2nc(-c3ccc(-c4ccc(CNCCCN5CCCC5=O)cc4)s3)[nH]c12	3.54%
CN1CCN(CC(O)CNC(=O)Nc2ccc(Cl)cc2)CC1 (configuration not stated)	5.03%
COc1ccc2nc3cc(Cl)ccc3c(N)c2c1	10%
O=[N+]([O-])c1ccc(Oc2ccccc2CNCC2CCN(CC3CCCCC3)CC2)cc1	15.7%
O=C(NCCCCN1CCC(c2c[nH]c3ccccc23)CC1)c1sc(-c2ccc(C(F)(F)F)cc2)nc1CO	8.88%
COc1ccc2nccc([C@@H](O)CN3CCC(NCc4cc5c(Cl)cccc5[nH]4)CC3)c2c1	14.7%
COc1ccc(C=NN=c2cc(C)[nH]c3ccc(C)cc23)c2ccccc12	1.75%
O=C(Nc1cccc(N2CCC(NCc3cnn(-c4cccc(F)c4)c3)CC2)c1)c1ccncc1	0.64%
COc1cccc(CN2CCC3(CC2)CN(C(=O)Nc2ccc(Cl)c(Cl)c2)C3)c1	3.53%
Clc1ccc(C=NN=c2cc[nH]c3ccccc23)cc1	8.46%
O=C(Nc1cc(C(F)(F)F)cc(C(F)(F)F)c1)N1CCC(CCN2CCC(c3c[nH]c4ccccc34)CC2)CC1	4.12%
c1ccc(Oc2ccc(Nc3ccnc(Nc4ccc(OCCN5CCCCC5)cc4)n3)cc2)cc1	12.8%
COc1ccc(-c2cc(-c3ccc(S(C)(=O)=O)cc3)cnc2N)cn1	0.74%
CNC(=O)Cc1ccc(C(=O)Nc2cccc(-c3csc(-c4nc5ccccc5[nH]4)c3)c2)cc1	-0.06%
COc1cccc(C2=CC(C)(C)Oc3cc(OCCN(C)C)ccc32)c1	-3.47%

Structure (SMILES)	inhibition
COC(=O)c1cccc(CNCc2ccc(-c3ccc(-c4nc5cc(C(F)(F)F)ccc5[nH]4)s3)cc2)c1	2.29%
CN1CCC(NCc2cccc(-c3cccc(S(=O)(=O)NCc4ccccc4)c3)c2)CC1	-2.65%
Clc1ccc(-n2cnc3c(Nc4ccc(Oc5ccccc5)cc4)ncnc32)cc1Cl	1.39%
CCCCCCN1CCCN(Cc2ccc(C(=O)Nc3cccc(CC)c3)cc2)CC1	3.36%
N=C(N)Nc1ccc(Cc2ccc(NC(=N)N)cc2)cc1	-0.57%
CC1(C)CC2CC(C)(CN2C(=O)c2cc(C(C)(C)C)nn2Cc2ccccc2)C1 (configuration not stated)	7.75%
CCOc1cc(CNCCCCCCNCc2cc(OCC)c(OCC)c3ccccc23)c2ccccc2c1OCC	12.1%
CCCCCn1c(Sc2ccc(C#N)c([N+](=O)[O-])c2)nnc1-c1ccccc1	9.62%
COc1ccccc1C(=O)Nc1cccc(N2CCC(NCc3ccc(-n4cccn4)cc3)CC2)c1	10.7%
O=C(Nc1cccc(OC2CCN(Cc3ccccc3)CC2)c1)c1ccc(Cl)c(Cl)c1	1.85%
CCCCc1ccc(NC(=O)Nc2ccc3c(c2)CCNCC3)cc1	2.05%
CC(C)(CNCc1ccccc1)c1nc(-c2ccc(Cl)c(O)c2)c(-c2ccncc2)[nH]1	4.73%
CCCCCCNC(=N)c1ccc(OCCCCCOc2ccc(C(=N)NCCCCCC)cc2)cc1	59.4%
Clc1cc(Nc2ncnc3sc(C#Cc4ncc[nH]4)cc23)ccc1OCc1ccccn1	5.1%
O=c1cc(NCCCNCc2cccc(OC(F)(F)F)c2)[nH]c2ccccc12	-3.41%
O=C(/C=C/c1ccc(Cl)cc1)NCCCCCN1CCCN(C(=O)Nc2ccc(Cl)c(C(F)(F)F)c2)CC1	2.68%
CN1CCN(c2cc3c(cc2Cl)CCN3C(=O)Nc2ccc(NC(=O)c3ccc(C(F)(F)F)cc3)cc2)CC1	8.45%
